Screens from PubChem BioAssay.
Gli-Sufu antag = Gli-Sufu pathway antagonists, primary screen, luciferase luminescence, Sufu-KO-LIGHT cells, uHTS; Sufu-KO-LIGHT fibroblasts, Gli luciferase reporter luminescence; inhibition, % at 5 µM; 340,000 compounds, 0.74% hits; AID 588413, 2011;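 active = inhibition above about 55%, limit read from the data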
CSC inhib = cancer stem cell viability inhibitors, primary screen, luminescence. cancer stem cell-like cells viability. inhibition, % at 7.5 µM. 300,000 compounds, 1.1% hits. AID 2717, 2010; in the data active = inhibition above about 75%; inconclusive = no clear call, values can overlap the other calls; tested in HMLE shEcad cells
aSyn UTR inh = MLPCN primary screen, SNCA 5' untranslated region; alpha-synuclein 5'UTR reporter, inhibitor activity; inhibition, % (tested at 7.5 µM); 300,000 compounds, 0.82% hits; AID 1813, 2009; in the data active = inhibition above about 60%; inconclusive = no clear call, values can overlap the other calls;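 also: H4 neuroglioblastoma cells stably carrying SNCA 5'UTR luciferase fusion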
Jurkat NFkB inh = inhibitors of induced NF-kB luciferase reporter, primary screen, TCR NF-kB activation inhibitor project, cell-based, luminescence, uHTS; Jurkat, PMA/ionomycin-induced NF-kB luciferase reporter; inhibition, % at 4 µM; 330,000 compounds, 0.53% hits; in the data active = inhibition above about 50%
Mdm2-MdmX inh = inhibitors of human Mdm2-MdmX association, primary screen, cell-based, luminescence, split luciferase, SaOS-2, uHTS. SaOS-2 split-luciferase Mdm2/MdmX complementation. Protein Mdm4 (Homo sapiens) + E3 ubiquitin-protein ligase Mdm2 (Homo sapiens), …. 330,000 compounds, 3% hits. AID 485346, 2010. inhibition, % at 8 µM;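 active = inhibition of at least 50% at 8 µM in the primary screen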
Target sequence (O15151 whole entry, looked up): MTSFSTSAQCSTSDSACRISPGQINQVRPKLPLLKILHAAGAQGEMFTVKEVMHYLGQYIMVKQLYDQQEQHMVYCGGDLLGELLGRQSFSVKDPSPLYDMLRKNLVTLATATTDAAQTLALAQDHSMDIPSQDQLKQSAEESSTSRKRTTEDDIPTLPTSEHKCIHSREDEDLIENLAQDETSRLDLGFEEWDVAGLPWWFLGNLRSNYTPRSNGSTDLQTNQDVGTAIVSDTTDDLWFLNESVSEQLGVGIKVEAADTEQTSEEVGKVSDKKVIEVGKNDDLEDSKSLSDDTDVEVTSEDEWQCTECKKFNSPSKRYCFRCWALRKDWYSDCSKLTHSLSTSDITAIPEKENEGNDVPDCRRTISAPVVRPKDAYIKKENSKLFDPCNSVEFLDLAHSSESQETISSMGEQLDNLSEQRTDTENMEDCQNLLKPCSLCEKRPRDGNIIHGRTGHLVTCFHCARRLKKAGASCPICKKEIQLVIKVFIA
Target sequence (Q00987 whole entry, looked up): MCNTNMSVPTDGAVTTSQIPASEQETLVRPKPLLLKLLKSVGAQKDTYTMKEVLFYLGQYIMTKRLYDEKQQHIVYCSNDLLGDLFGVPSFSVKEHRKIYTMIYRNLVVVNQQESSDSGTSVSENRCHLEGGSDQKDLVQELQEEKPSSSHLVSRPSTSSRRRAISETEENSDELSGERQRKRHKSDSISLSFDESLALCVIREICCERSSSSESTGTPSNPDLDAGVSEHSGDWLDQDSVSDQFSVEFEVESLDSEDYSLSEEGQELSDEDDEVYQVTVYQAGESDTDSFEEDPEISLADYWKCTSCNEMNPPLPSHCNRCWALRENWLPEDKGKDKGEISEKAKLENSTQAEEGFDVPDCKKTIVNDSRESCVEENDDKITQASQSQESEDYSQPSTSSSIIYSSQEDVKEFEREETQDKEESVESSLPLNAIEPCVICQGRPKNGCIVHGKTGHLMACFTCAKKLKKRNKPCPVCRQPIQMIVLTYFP
697 NFkB inh = inhibitors of PMA/ionomycin-induced NF-kB reporter, 697 cells, primary screen, B-cell NF-kB inhibitor project, cell-based, luminescence, uHTS | 697 B-cell NF-kB luciferase reporter, 16 h | inhibition, % at 4 µM | 330,000 compounds, 0.33% hits; in the data active = inhibition above about 35%
Mdm2 MdmX conf = Mdm2-MdmX complex disruptors, retested hits, confirmation, luminescence, single concentration | Mdm2-MdmX binding, luminescent assay | inhibition, % at 8 µM | 10,000 compounds, 55% hits | shares compounds with Mdm2-MdmX inh; in the data active = inhibition above about 40%
Full FLuc ctr = full-length luciferase signal inhibition, confirmation, counter-screen for Mdm2/MdmX interaction inhibitor project, cell-based, single concentration, SaOS-2; 6,200 compounds, 77% hits; SaOS-2 full-length luciferase counterscreen, luminescence; inhibition, % at 8 µM; AID 504607, 2011; shares compounds with Mdm2-MdmX inh;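 active = mean inhibition at 8 µM reaching about 37%, which flags the compound as non-specific, limit read from the data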;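 also: p53-null SaOS-2 cells with luciferase driven by a doxycycline-inducible promoter; compound on cells about two nights before reading with doxycycline added after day one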
Of the large screens only hits and unclear results are named; the others gave an inactive call (follow-up assays come after a bar, where shown); ! = a repeat was not active. Sampled rows, rich in hits. Any-hit rate of the full collection: about 4.5%.

C[C@H](NC(=O)C1CCN(S(=O)(=O)c2ccccc2)CC1)C(=O)NCc1ccco1	none
Cc1ccc(S(=O)(=O)N2CCN(C(=O)CSC(=S)N3CCCC3)CC2)c(C)c1	none (no result: CSC inhib, aSyn UTR inh)
O=C(Nc1cccc(S(=O)(=O)N2CCCCC2)c1)c1ccco1	none (no result: CSC inhib, aSyn UTR inh)
CCCOC(=O)c1ccc(Oc2c(-c3ccc(OCC)cc3O)n[nH]c2C)cc1	CSC inhib 137, Mdm2-MdmX inh 71 | Mdm2 MdmX conf inactive
COc1ccc(/C=C(\C#N)C(=O)N2CCOCC2)cc1Br	none
Cc1ccccc1-c1nc(C(=O)NCC2CCCO2)cc2c1[nH]c1ccccc12 (stereo not drawn)	Mdm2-MdmX inh 57.4 | Mdm2 MdmX conf inactive
CC1=NNC(=O)/C1=C\c1cn(-c2ccccc2)nc1-c1cccs1	CSC inhib 81, Mdm2-MdmX inh 83 | Mdm2 MdmX conf 56 | Full FLuc ctr inactive
Cc1cc(C)n(-c2nc(Nc3ccccc3C(F)(F)F)nc(-n3nc(C)cc3C)n2)n1	aSyn UTR inh 62, Mdm2-MdmX inh 69 | Mdm2 MdmX conf inactive
C=CCNc1nc(-c2c(C)nc3sccn23)cs1	none
N#CC(c1ccc(Cl)cc1)c1ccc2c(C(F)(F)F)cc(C(F)(F)F)nc2n1 (stereo not drawn)	Gli-Sufu antag 92.3, aSyn UTR inh 111.6, Mdm2-MdmX inh 99.3 | Mdm2 MdmX conf 95.5 | Full FLuc ctr inactive
Cc1cccc(Cn2c(C(=O)OC(C)C)cc3c2ccn3C)c1	none (no result: CSC inhib)
COc1cc(/C(C)=N\NC(=O)CSc2nc3ccccc3n2C)ccc1O	none
CC(C(=O)Nc1ccc(Cl)cc1Cl)N1C(=O)NC2(CCCC2)C1=O (stereo not drawn)	none
CC(C)c1cc(CN2CCN(CCC#N)CC2)cc(C(C)C)c1O	none
O=C(Nc1nc2ccccc2[nH]1)c1ccccc1F	CSC inhib 123.6, aSyn UTR inh 108.4, Mdm2-MdmX inh 82.4 | Mdm2 MdmX conf 80.6 | Full FLuc ctr 37.6
CCOC(=O)c1ccc(N2CCCCC2)c(NS(=O)(=O)c2ccc(C)cc2)c1	Mdm2-MdmX inh 58.8 | Mdm2 MdmX conf 46.1 | Full FLuc ctr 66.7
CCN(Cc1nc(-c2ccc(C)cc2)no1)C(=O)c1ccco1	none
Cc1cccc(/C=C/C(=O)c2ccc(NC3=NCCCS3)cc2)c1	Mdm2-MdmX inh 86 | Mdm2 MdmX conf 58 | Full FLuc ctr 57
C=CC[C@H](CC(=O)N(CCO)Cc1ccccc1)C(=O)N[C@@H](COC(=O)[C@@H](CC=C)CC(=O)OC(C)(C)C)Cc1c[nH]c2ccccc12	none (no result: CSC inhib, aSyn UTR inh)
CCOc1cc(/C=C(\C#N)c2nc3ccccc3[nH]2)ccc1OC(C)C(=O)O (stereo not drawn)	none
CCOc1ccccc1Nc1nnc(SC(C)C(=O)Nc2nc(-c3ccccc3)cs2)s1 (stereo not drawn)	Mdm2-MdmX inh 86 | Mdm2 MdmX conf 79 | Full FLuc ctr inactive
CC(C)n1c(O)c(/C=C2\C=NN=C2c2ccccc2)sc1=S	Mdm2-MdmX inh 61.5 | Mdm2 MdmX conf 43.1 | Full FLuc ctr 47.7
COc1ccc(/C(N)=N/OC(=O)c2ccc3c(c2)OCO3)cc1OC	Mdm2-MdmX inh 91 (no result: CSC inhib) | Mdm2 MdmX conf inactive
Cc1cc(NC(=O)c2c(F)cccc2F)n(-c2nc3ccccc3[nH]2)n1	Mdm2-MdmX inh 53 | Mdm2 MdmX conf inactive
c1ccc(C(c2ccccc2)N2CCN(c3nc4ccccc4n4cnnc34)CC2)cc1	Mdm2-MdmX inh 67.9 | Mdm2 MdmX conf inactive
CCN(CC)c1ccc2c(Cl)c(Br)c(=O)oc2c1	CSC inhib inconclusive, Mdm2-MdmX inh 100.4 | Mdm2 MdmX conf 43.9 | Full FLuc ctr inactive
CN1CCN(CCCN2c3ccccc3Sc3ccc(Cl)cc32)CC1	CSC inhib 94!, Mdm2-MdmX inh 54 | Mdm2 MdmX conf inactive
O=C(NCC1CCCO1)c1cc2c([nH]c3ccccc32)c(-c2cccc(Br)c2)n1 (stereo not drawn)	Mdm2-MdmX inh 62.1 | Mdm2 MdmX conf inactive | Full FLuc ctr 63.3
CCCN1CCN(c2ncnc3scc(C4COc5ccccc5O4)c23)CC1 (stereo not drawn)	none
CC1CCCCC1NC(=O)c1cccc(NC2=NC3CS(=O)(=O)CC3S2)c1 (stereo not drawn)	none (no result: CSC inhib)
C=CC[C@@H](CC(=O)N(CCO)Cc1ccccc1)C(=O)N[C@@H](COC(=O)[C@@H](CC=C)Cc1ccc(F)cc1)Cc1ccccc1	Mdm2-MdmX inh 62.7 (no result: CSC inhib, aSyn UTR inh) | Mdm2 MdmX conf inactive
CCOc1cc(C(=S)N2CCCC2)ccc1O	none
COC(=O)c1ccc(/C=C/C(=O)c2ccc(OC)c(OC)c2)cc1	none (no result: CSC inhib)
Cc1[nH]c2c(C)cccc2c1CCNC(=O)c1ccc2c(c1[N+](=O)[O-])C(=O)c1ccccc1C2=O	Mdm2-MdmX inh 74.7 | Mdm2 MdmX conf inactive
CCCCCCCN(C(=O)CCl)c1cccc(C)c1	Mdm2-MdmX inh 99.3 | Mdm2 MdmX conf 97.2 | Full FLuc ctr inactive
Clc1ccc(-c2c[n+]3c(n2-c2ccccc2)SCC3)cc1	none
Cc1ccc(S(=O)(=O)N2CCN(C(=O)Cn3nc(C(=O)O)c4ccccc4c3=O)CC2)cc1	none
CC1(C)Cc2c(c(N3CCOCC3)nc3sc4c(NCC5CCCO5)nnnc4c23)CS1 (stereo not drawn)	Mdm2-MdmX inh 70.4 | Mdm2 MdmX conf 51.8 | Full FLuc ctr 69.2
Cc1ccc(-c2nc3cccnc3o2)cc1NC(=O)COc1ccc(C(C)(C)C)cc1	none
O=[N+]([O-])c1ccc(-c2ccc(/C=N/c3c(-c4ccco4)nc4ccccn34)o2)c(Cl)c1	none (no result: Gli-Sufu antag, CSC inhib, Jurkat NFkB inh, Mdm2-MdmX inh, 697 NFkB inh)
O=C(NC1CCCC1)c1sc(=S)n2c1[nH]c(=O)c1ccccc12	Mdm2-MdmX inh 56.9 | Mdm2 MdmX conf inactive
C/C(=N\Nc1cc(N2CCOCC2)ncn1)c1cccc([N+](=O)[O-])c1	Mdm2-MdmX inh 60 (no result: CSC inhib) | Mdm2 MdmX conf inactive
CCN(CC)c1ccc(C(=O)OCC(=O)Nc2ccc3[nH]c(=O)[nH]c3c2)cc1	none
CCCCCc1ccc(-c2cn(CCCOCc3ccccc3)nn2)cc1	none
COc1ccccc1CNC(=O)CCS(=O)(=O)c1ccc2c(c1)CCCN2C(C)=O	none
